Screening results from PubChem BioAssay.
EBV LMP1 NFkB: reduces LMP1-driven NF-kappaB luciferase signal; inhibition, % at 12.5 µM; AID 504558; 0.69% of 350,000 active; LMP1-induced NF-kappaB luciferase reporter cells, luminescence; in the data active = inhibition above about 41%;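 also: 0% = neutral control wells and 100% = reference inhibitor control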
Shn3 3UTR inh: reduces Shn3 3'UTR luciferase signal in osteoblasts. Clone20 osteoblast Shn3 3'UTR firefly luciferase, 24 h. inhibition, % at 12.5 µM. 0.52% of 360,000 active. AID 588674;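 active = mean inhibition of at least 75% with every replicate also reaching 75%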;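 also: 0% = median of neutral control wells and 100% = pilot-screen positive control compound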
LGR2 inh: blocks bursicon-induced cAMP signaling via Drosophila LGR2 | HEK293 LGR2, CRE-luciferase, bursicon-stimulated, 4 h | inhibition, % at 9.99 µM | 0.35% of 380,000 active;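 active = drop in luminescence signal, shown as inhibition above about 50% in the replicate tests, limit read from the data, passing the limit was not always enough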;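 also: agonist challenge used bursicon conditioned medium at about half maximal strength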
MITF TRPM1 inh: MITF TRPM1 promoter inhibition in SK-MEL-5 cells | SK-MEL-5 TRPM1 promoter luciferase, 24 h | inhibition, % at 12.5 µM | 0.83% of 330,000 active;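 active = mean inhibition across replicates of 60% or more, whatever share of single replicates reaches that level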
PAX8 inh HTS: lowers PAX8-driven luciferase in RMG-I cells | RMG-I TPO-luciferase reporter, SteadyGlo, 24 h | inhibition, % at 12.6 µM | 1.2% of 360,000 active | AID 652154;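 active = mean replicate inhibition at least 60% with every replicate also reaching 60%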;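 also: luciferase light reporting Pax8 driven TPO promoter activity; plate controls were median of neutral control wells for no effect and mitoxantrone controls for full effect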
EWS-Fli inh: blocks EWS/Fli oncoprotein-driven transcription | A673 NR0B1-luciferase reporter, viability-normalised | inhibition, % at 12.6 µM | 0.67% of 350,000 active | AID 651661;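 active = mean inhibition of at least 50% after viability correction, with every replicate also passing that limit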;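 also: firefly luciferase signal divided by Alamar Blue viability fluorescence both relative to DMSO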
DNA binding: small molecule DNA binding by fluorescence polarization; salmon sperm DNA acridine orange fluorescence polarization; AID 720586; 2% of 640 active; shares compounds with EWS-Fli inh; AC35, µM (highest dose often 68 µM), without a hit: top-dose activity change, negative = DNA binding;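 active = fitted curve reaches a 35% signal fall AC35 below twice the sample's top valid tested dose, actives reach about 48 µM in these data; inactive = the rest, including activity in the rising direction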;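 also: lower polarization ratio signals compound binding to DNA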
Numbers without * were called inactive; ? = inconclusive; . = no result given. This is a sample that favours compounds with a hit; in the whole collection about 2.2% have one here.

SMILES	EBV LMP1 NFkB	Shn3 3UTR inh	LGR2 inh	MITF TRPM1 inh	PAX8 inh HTS	EWS-Fli inh	DNA binding
N#C[C@H]1N[C@H](CO)[C@H]1c1ccc(C#Cc2ccc(F)cc2)cc1	.	.	-43.1	.	-26.9	53.1*	5.8%
Cc1sc2nc(CN3CCC(C)CC3)nc(Cl)c2c1C	.	.	.	.	-0.4	72.5*	-19.1%
COc1ccc2c3c([nH]c2c1)[C@H](CO)N(C(=O)CC1CC1)CC31CCN(Cc2cccnc2)CC1	.	.	-5.0	.	.	-8.5	.
COc1ccc(-c2ccc3c(c2)[C@@H]2[C@@H](CCN2C(=O)Cc2cccnc2)[C@@H](CO)N3C)cc1	.	.	-14.4	.	3.3	3.1	.
COc1ccc(C(=O)CN2C(=O)c3ccccc3S2(=O)=O)cc1	.	70.9	100.6*	.	92.7*	87.5*	5.7%
Nc1nc(N)c(-c2cccc(C(F)(F)F)c2)c(Cc2cccc(C(F)(F)F)c2)n1	7.5	?	4.7	19.2	5.0	57.5*	-3.2%
O=C1C(=O)N(Cc2cccs2)c2ccccc21	1.2	7.2	16.1	6.9	15.1	65.5*	-9.3%
C[C@H](CO)N1C[C@H](C)[C@H](CN(C)C(=O)c2cnccn2)Oc2ncc(-c3cccc(C#N)c3)cc2C1=O	.	.	-30.2	.	-11.0	-8.9	.
COc1ccc(NC(=O)Nc2ccc3c(c2)C(=O)N([C@@H](C)CO)C[C@H](C)[C@H](CN(C)Cc2ccc(C(F)(F)F)cc2)OCCCC[C@@H](C)O3)cc1	.	.	-3.5	.	57.1	3.7	.
CO[C@H]1CN(C)C(=O)c2ccc(NC(=O)NC(C)C)cc2OC[C@H](C)N(CC2CC2)C[C@H]1C	.	.	-3.0	.	-3.0	-0.4	.
CO[C@H]1CN(C)C(=O)c2cc(NS(C)(=O)=O)ccc2OC[C@@H](C)N(Cc2cccnc2)C[C@H]1C	.	.	-12.0	.	.	-8.7	.
Oc1cccc(-c2nnc(-c3cccc(O)c3)nn2)c1	36.5	81.4	83.6*	23.1	3.3	72.2*	-9.9%
Cc1cc(C)c2sc(NNC(=O)c3ccc(S(=O)(=O)N4CCc5ccccc5C4)cc3)nc2c1	48.7*	96.4*	.	72.3*	99.2*	53.9*	-5.2%
CCNC(=O)C[C@@H]1CC[C@@H]2[C@@H](COc3ccc(NC(=O)c4cccs4)cc3C(=O)N2C)O1	.	.	0.7	.	1.0	0.1	.
COc1ccc(C(=O)N2CC(=O)Nc3ccccc32)cc1S(=O)(=O)N1CCOCC1	-8.7	.	-23.3	-10.0	-3.6	-3.6	.
COC(=O)C[C@@H]1CC[C@@H]2[C@@H](COc3ccc(NC(=O)Nc4cccc(C#N)c4)cc3C(=O)N2C)O1	.	.	0.2	.	-4.5	76.3*	7.2%
C[C@@H]1CN([C@H](C)CO)S(=O)(=O)c2ccc(C3=CCCCC3)cc2O[C@H]1CN(C)C	.	.	9.9	.	.	7.0	.
CN(c1ccc(NC(=O)CCc2c[nH]c3ccccc23)cc1)c1ccccn1	.	.	-5.8	.	20.2	59.4*	-6.5%
O=C(C[C@@H]1CC[C@H](NC(=O)Nc2ccccc2F)[C@H](CO)O1)NCc1ccc(Cl)cc1	.	.	-14.6	.	-0.3	-4.8	.
O=C1C(=O)N(CCS(=O)(=O)c2ccccc2)c2ccccc21	0.9	-1.1	14.8	7.4	-9.7	61.0*	-9.9%
C[C@@H]1CCCCO[C@@H](CN(C)CC2CC2)[C@@H](C)CN([C@H](C)CO)C(=O)c2cc(NC(=O)Cc3ccccc3)ccc2O1	.	.	3.1	.	-12.9	.	.
C[C@@H]1CN([C@H](C)CO)S(=O)(=O)c2ccc(C#Cc3ccncc3)cc2O[C@@H]1CN(C)C(=O)Nc1ccc2c(c1)OCO2	.	.	-9.1	.	69.6*	65.4*	-3.7%
C[C@@H]1CN([C@H](C)CO)C(=O)CCCn2cc(nn2)CO[C@H]1CN(C)Cc1ccc(C(=O)O)cc1	.	.	4.7	.	-8.1	0.5	.
C[C@@H]1CCCCO[C@H](CN(C)S(=O)(=O)c2cccs2)[C@@H](C)CN([C@@H](C)CO)C(=O)c2cc(NS(=O)(=O)c3cccs3)ccc2O1	.	.	-9.7	.	8.2	-3.4	.
C[C@@H]1CCCCO[C@H](CN(C)Cc2ccc(C(=O)Nc3ccccc3N)cc2)[C@@H](C)CN([C@@H](C)CO)C(=O)c2cc(NS(=O)(=O)c3ccc(Cl)cc3)ccc2O1	.	.	6.2	.	88.7*	58.8*	-8.0%
SMILES	EBV LMP1 NFkB	Shn3 3UTR inh	LGR2 inh	MITF TRPM1 inh	PAX8 inh HTS	EWS-Fli inh	DNA binding
CC(=O)Nc1ccc(C(=S)NCC2(N(C)C)CCCCC2)cc1	-8.1	1.7	-9.0	-5.4	-16.7	-11.1	.
O=C(C[C@@H]1CC[C@@H]2[C@H](COC[C@H](O)CN2C(=O)c2ccc(F)cc2)O1)Nc1ccc(-c2ccccc2)cc1	.	.	2.3	.	21.0	-20.3	.
Cc1nn(C(C)C(=O)c2cccc(Cl)c2)c(C)c1[N+](=O)[O-] (configuration not stated)	-7.5	11.4	3.0	-1.8	2.8	-5.8	.
S=c1[nH]nc(-c2cc(-c3ccccc3)n[nH]2)n1/N=C/C(Br)=C/c1ccccc1	.	73.6	0.6	.	45.5	75.0*	0.3%
N#C[C@H]1[C@H](c2ccc(-c3ccccc3F)cc2)[C@@H](CO)N1C(=O)c1ccccn1	.	.	-23.3	.	-6.6	57.0*	-11.5%
O=C(O)c1ccc(N/N=C/c2cc(Br)cs2)cc1	-0.9	7.5	42.5	11.4	25.6	65.2*	-3.1%
Nc1ccc2c(c1)OC1(CCCC1)O2	59.1*	78.4	15.4	61.9*	30.8	68.2*	-5.5%
O=C(NCc1cccnc1)C1Cc2c(-c3ccc(Cl)cc3)ccnc2O1 (configuration not stated)	.	0.0	-10.9	.	28.6	52.2*	-2.6%
Cc1ccc(C(=O)NNC(=O)CCCN2C(=O)/C(=C/c3ccccc3Cl)SC2=S)cc1	35.5	-4.1	9.2	7.0	19.0	30.8	.
COc1ccc(Nc2oc(COc3ccccc3OC)nc2C#N)cc1	56.4*	23.8	.	16.6	23.8	54.0*	8.5%
O=C(C[C@@H]1CC[C@@H]2[C@H](COC[C@H](O)CN2S(=O)(=O)c2ccccc2)O1)N1CCOCC1	.	.	11.2	.	7.7	4.4	.
C[C@@H]1CN([C@H](C)CO)C(=O)c2cc(NS(=O)(=O)c3ccccc3)ccc2O[C@H]1CN(C)C(=O)Nc1ccc(C(F)(F)F)cc1	.	.	-11.9	.	0.8	4.0	.
CN(C)CC1CCC/C(=C\c2ccc(OC(=O)c3ccc(Cl)cc3)cc2)C1=O (configuration not stated)	24.6	46.4	7.4	91.5*	.	58.9*	-8.4%
